Values joined by “and” are separate entries in the source; they are usually repeats but may differ in a detail not shown here. Equal entries are not always repeated. Inconclusive results are not listed. Active and inactive are the calls of the source. The call rests on the fitted dose curve; in most records, active means well fitted cell-killing curve with a large enough effect in the repeat runs; inconclusive means weak or mixed curves, or effect the other way; inactive means flat fitted curve, though single readings scatter.
On the % scale 0 is the no-effect control and ±100 the full control effect; potency means the concentration at half of the fitted maximal effect.

A short description of the experiment: qHTS assay to identify small molecule antagonists of the androgen receptor (AR) signaling pathway using the MDA cell line in the presence of 0.5 nM R1881 - cell viability counter screen (AID 1259242). Further: nearly all actives have a fitted effect of over 45% in size. Particulars: MDA-kb2 viability, CellTiter-Fluor protease fluorescence, 16 h; series mostly up to 92.4 µM; viability change, negative = cytotoxic: at the top concentration. An excerpt:
U.S. Tox21 Program National Center for Advancing Translational Sciences [NCATS] NIH Chemical Genomics Center [NCGC] U.S. Environmental Protection Agency [EPA] National Institutes of Environmental Health Sciences [NIEHS] National Toxicology Program [NTP] U.S. Food and Drug Administration [FDA] Tox21 Assay Overview: Androgen receptor (AR) is an important member of the nuclear receptor family. Its signaling plays a critical role in AR-dependent prostate cancer and other androgen related diseases. Considerable attention has been given in the past decades to develop methods to study and screen for the environmental chemicals that have the potential to interfere with metabolic homeostasis, reproduction, developmental and behavioral functions. Therefore AR binding assay for screening androgen antagonists can be used to identify potential endocrine disruptors. MDA-kb2 cells (from ATCC, deposited by Wilson et al.) were used to screen for AR inhibitors against Tox21 compound libraries. These cells are human breast carcinoma cells that were stably transfected with a luciferase reporter gene under control of the MMTV promoter that contains response elements for both androgen receptor (AR) and glucocorticoid receptor (GR). The current screening for identification of AR inhibitors against Tox21 libraries used lower concentration of (0.5 nM) R1881 as a stimulator. The cytotoxicity of the Tox21 compound libraries against MDA-kb2 cell line was tested by measuring live-cell protease activity using CellTiter-Fluor assay in the same wells.
Tox21 Assay Protocol Summary: MDA-kb2 cells (cells cultured without CO2) were dispensed at 3,000 cells/well in 4 uL of culture medium into white wall/solid-bottom 1536-well plates (Corning Life Sciences, Corning, NY) using a Multidrop Combi (ThermoFisher Scientific, Waltham, MA) dispenser. After the assay plates were incubated at a 37C and 0% CO2 for 5 hr, 23 nL of compounds dissolved in DMSO, positive controls or DMSO only was transferred to the assay plate by a Pintool station (Kalypsys, San Diego, CA). The transfer of compounds was followed by the addition of 1 uL of 0.5 nM (final concentration) agonist (R1881)/culture medium using a Flying Reagent Dispenser (FRD, Aurora Discovery, San Diego, CA). The plates were incubated at 37C and 0% CO2 for 16 hr. For cytotoxicity assay, 1 uL of CellTiter-Fluor reagent (Promega Corporation, Madison, WI) was added to each well using the FRD and after 30 min incubation at 37C and 0% CO2, The fluorescence intensity was measured using ViewLux plate reader (PerkinElmer, Shelton, CT).
(qHTS replaces the single test concentration by a dilution series.)
Take `CCc1oc2ccccc2c1C(=O)c1cc(Br)c(O)c(Br)c1`: the “viability change, negative = cytotoxic” value is -9.72% [at 42.5 µM] (inactive).

On to `CC(C)(C)c1ccc(C(=O)CCCN2CCC(OC(c3ccccc3)c3ccccc3)CC2)cc1`, for which the Potency was 21.1 µM (active).

`CCCC(C)c1ccccc1O` (stereo not given): the “viability change, negative = cytotoxic” value is 0.639% (inactive).

With `O=C(Nc1cccc(Cl)c1)OCC#CCCl`, the Potency was 61.1 µM (active).

With `CCOC(=O)c1nc(C(Cl)(Cl)Cl)n(-c2ccc(Cl)cc2Cl)n1`, the “viability change, negative = cytotoxic” value was -7.35% (inactive).

As for `C[C@@H]1C[C@H]2[C@@H]3CCC4=CC(=O)C=C[C@]4(C)[C@@]3(Cl)[C@@H](O)C[C@]2(C)[C@@]1(OC(=O)c1ccco1)C(=O)CCl`, the “viability change, negative = cytotoxic” value is -4.05% [at 42.5 µM] (inactive).

Consider `Cc1c(C)c2c(c(C)c1OC(=O)CCC(=O)O)CC[C@@](C)(CCC[C@H](C)CCC[C@H](C)CCCC(C)C)O2`, for which the “viability change, negative = cytotoxic” value was -12.5% (inactive).

For the compound `O=C(O)c1c(Cl)cccc1Cl`, the “viability change, negative = cytotoxic” value is -1.24% (inactive).

Regarding `CC(C)=CCOc1ccc(/C=C/C(=O)c2ccc(OCC=C(C)C)cc2OCC(=O)O)cc1`, the “viability change, negative = cytotoxic” value is -3.61% [at 42.5 µM] (inactive).

For the compound `CCCN(CCC)C(=O)C(CCC(=O)OCCCN1CCN(CCOC(=O)Cc2c(C)n(C(=O)c3ccc(Cl)cc3)c3ccc(OC)cc23)CC1)NC(=O)c1ccccc1` (stereo not given), the “viability change, negative = cytotoxic” value was -5.59% [at 42.5 µM] (inactive).

For the compound `CCCCCCCCCCCCCCCS(=O)(=O)Oc1ccccc1`, the “viability change, negative = cytotoxic” value was 6.47% [at 42.5 µM] (inactive).

With `CCN(CC)CCNC(=O)c1c(C)[nH]c(/C=C2\C(=O)Nc3ccc(F)cc32)c1C`, the Potency was 29.8 µM (active).

Turning to `CCCC/C=C/CCCCO`, the “viability change, negative = cytotoxic” value was 2.24% (inactive).

As for `CCCCCCCC[N+](CCCCCCCC)(CCCCCCCC)CCCCCCCC`, the Potency was 9.67 µM (active).

In the case of `Nc1c2ccccc2nc2ccccc12`, the Potency entry is “inactive”.

Turning to `CC(C)c1ccc2c(c1)CC[C@H]1[C@](C)(CN)CCC[C@]21C`, the Potency was 48.6 µM (active).

As to `Cc1cc(C2CCCCC2)n(O)c(=O)c1`, the “viability change, negative = cytotoxic” value is -5.06% [at 42.5 µM] (inactive).

Take `Cc1ccc2oc(CN(Cc3ccccc3)C(=O)Nc3c(F)cc(F)cc3F)c(-c3ccc(Cl)cc3)c2c1`: the “viability change, negative = cytotoxic” value is -1.31% (inactive).

In the case of `CCCCCCCCCCCC[N+](C)(C)CCCCCCCCCCCC`, the Potency is 27.3 µM (active).

On to `CCCCCCCCCOC(=O)c1ccc(O)cc1`, for which the “viability change, negative = cytotoxic” value was -21.6% (inactive).

On to `Clc1ccc(C(Cn2ccnc2)OCc2ccc(Sc3ccccc3)cc2)c(Cl)c1` (stereo not given), for which the “viability change, negative = cytotoxic” value is -0.189% [at 42.5 µM] (inactive).

As to `CCCCCOc1ccccc1/C(=C\SC)n1ccnc1`, the “viability change, negative = cytotoxic” value was -3.28% [at 42.5 µM] (inactive).

For the compound `CCCCCOC(=O)CCCC`, the “viability change, negative = cytotoxic” value was 3% (inactive).

For the compound `COc1ccc(C(=O)/C(Br)=C\C(=O)O)cc1`, the “viability change, negative = cytotoxic” value is -17.8% (inactive).

Take `CCCCC(CC)CN=C(N)NC(N)=NCCCCCCN=C(N)NC(N)=NCC(CC)CCCC` (stereo not given): the Potency is 18.8 µM (active).

As to `Cc1cccc2c1cc1ccc3cccc4ccc2c1c34`, the “viability change, negative = cytotoxic” value is 6.28% (inactive).

`CCN(C(=O)c1cc(C)cc(OC[C@H](C)Nc2ccncc2)c1)C(C)C`: the “viability change, negative = cytotoxic” value is 0.658% [at 42.5 µM] (inactive).

Take `O=c1[nH]cnc2nc[nH]c12`: the “viability change, negative = cytotoxic” value is -1.59% [at 42.5 µM] (inactive).

Take `CC(NN)c1ccccc1` (stereo not given): the viability change, negative = cytotoxic is -1.49% [at 19 µM] (inactive).

In the case of `CCCCCCCC[P+](CCCCCCCC)(CCCCCCCC)CCCCCCCC`, the Potency was 4.3 µM (active).

`O=C(Oc1ccccc1)c1ccccc1C(=O)Oc1ccccc1`: the “viability change, negative = cytotoxic” value is -15.9% (inactive).

On to `Oc1cc2ccccc2c2ccccc12`, for which the Potency is 19.3 µM (active).

For `C[C@H](CCC(=O)O)[C@H]1CC[C@H]2[C@@H]3CC[C@@H]4C[C@H](O)CC[C@]4(C)[C@H]3CC[C@]12C`, the Potency entry was “inactive”.

`CC[C@H](c1ccc(O)cc1)[C@@H](CC)c1ccc(O)cc1`: the Potency result was “inactive”.

Consider `CC(=O)N1CCN(c2ccc(OC[C@H]3CO[C@](Cn4ccnc4)(c4ccc(Cl)cc4Cl)O3)cc2)CC1`, for which the Potency was 61.1 µM (active).

In the case of `CCC(CN)=C(c1ccccc1)c1ccccc1`, the “viability change, negative = cytotoxic” value is -15.5% [at 42.5 µM] (inactive).

With `CCCCCCCCCCCCCC[P+](CCCC)(CCCC)CCCC` (tested in a mixture with another compound), the Potency is 19.4 µM (active).

Turning to `NC(=O)NS(=O)(=O)c1ccc(N)cc1`, the “viability change, negative = cytotoxic” value was 1.23% [at 42.5 µM] (inactive).

For `CCOc1ccc2nc3cc(N)ccc3c(N)c2c1`, the “viability change, negative = cytotoxic” value was 7.92% [at 42.5 µM] (inactive).

As to `CC(C)(C)CC(C)(C)c1ccc(OCCOCC[N+](C)(C)Cc2ccccc2)cc1`, the Potency was 43.2 µM (active) and 21.1 µM (active).
